23 compounds from PubChem BioAssay (NCATS) can be followed below.

The structures appear in SMILES notation. Inconclusive results are not listed. Calls of active or inactive are those of the source. Calls come from the whole dose curve; as a rule, active = well fitted curve in the direction sought with a large enough effect; inconclusive = small, poorly fitted or top-dose-only effect, or another doubt; inactive = no such curve, though single readings can be large; an effect the other way counts as inactive or inconclusive.

Assay [1] in a line: qHTS of pediatric cancer cell lines to identify multiple opportunities for drug repurposing: Primary screen for LAN-5 cells (AID 1347100). Note: potency is the fitted concentration of half-maximal effect. The procedure, abridged:
(§1)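 Cells (500-1,000/well) in growth media were settled 5 h at 37 degrees C, then given compounds for 48 h. Viability was read as CellTiter-Glo luminescence. Primary runs used MIPE at 11 points (0.78 nM-46 µM) and NPC at 8 points (0.59 nM-46 µM); follow-ups used 11 points.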

Assay [2] is described as follows: qHTS of pediatric cancer cell lines to identify multiple opportunities for drug repurposing: Primary screen for BT-12 cells (AID 1347101). Note: nearly all actives have a fitted effect of over 25% in size. Note: potency is the fitted concentration of half-maximal effect. The method in brief: (§2)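 Cells (500-1,000/well) rested 5 h, then received compounds for 48 h; metabolically active cells were measured by CellTiter-Glo luminescence. Final concentrations spanned up to 46 µM (MIPE, 11-point) or 0.59 nM-46 µM (NPC, 8-point) in primary screens, 11-point in follow-ups.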
In general terms: In qHTS, concentration-response curves come from the screen itself.

Assay [3] is described as follows: qHTS of pediatric cancer cell lines to identify multiple opportunities for drug repurposing: Primary screen for Rh18 cells (AID 1347102). Note: nearly all actives have a fitted effect of over 65% in size. Note: potency is the fitted concentration of half-maximal effect. The procedure, abridged:
as §1

A short description of assay [4]: qHTS of pediatric cancer cell lines to identify multiple opportunities for drug repurposing: Primary screen for OHS-50 cells (AID 1347103). Note: nearly all actives have a fitted effect of over 40% in size. Note: potency is the fitted concentration of half-maximal effect. The method in brief: as §2
The nature of assay [5]: qHTS of pediatric cancer cell lines to identify multiple opportunities for drug repurposing: Primary screen for RD cells (AID 1347104). Note: nearly all actives have a fitted effect of over 55% in size. Note: potency is the fitted concentration of half-maximal effect. The method in brief:
(§3)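 Quantitative HTS format: each compound titrated (MIPE 11 points from 0.78 nM, NPC 8 points from 0.59 nM) onto cells plated 5 hours earlier. After 48 h at 37 degrees C, CellTiter-Glo luminescence was recorded.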

Assay [6] in a line: qHTS of pediatric cancer cell lines to identify multiple opportunities for drug repurposing: Primary screen for MG 63 (6-TG R) cells (AID 1347105). Note: nearly all actives have a fitted effect of over 50% in size. Note: potency is the fitted concentration of half-maximal effect. The method in brief:
as §3

Assay [7] in a line: qHTS of pediatric cancer cell lines to identify multiple opportunities for drug repurposing: Primary screen for control Hh wild type fibroblast cells (AID 1347106).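 Note: series mostly up to about 46 µM; a drop in luminescence marks cytotoxicity and a rise apparent proliferation; nearly all actives have a fitted effect of over 55% in size.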 The method in brief:
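Viability after 48 h compound treatment at 37C, 500-1,000 cells/well, read as ATP luminescence with CellTiter-Glo. Primary screens used 11-point (MIPE, 0.78 nM-46 µM) or 8-point (NPC, 0.59 nM-46 µM) final concentrations; follow-up screens used 11-point dilutions.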

The nature of assay [8]: qHTS of pediatric cancer cell lines to identify multiple opportunities for drug repurposing: Primary screen for Rh30 cells (AID 1347107). Note: nearly all actives have a fitted effect of over 75% in size. Note: potency is the fitted concentration of half-maximal effect. The procedure, abridged: as §1
Assay [9] can be described thus: qHTS of pediatric cancer cell lines to identify multiple opportunities for drug repurposing: Primary screen for NB1643 cells (AID 1347099). Note: nearly all actives have a fitted effect of over 50% in size. Note: potency is the fitted concentration of half-maximal effect. The method in brief: as §3

With `C=C1C(=O)OC(CCCCCCCC)C1C(=O)O` (stereo unspecified), the Potency entry in [1], in [2], in assay [3], in [4], in assay [5] and in [6] was “inactive” each time. Also, the Potency result in [7] and in assay [8] was “inactive” each time.
Turning to `Oc1ccc(C2=Cc3ccc(O)cc3OC2)cc1`, the Potency was 9.35 µM (active) in [9]; 2.35 µM (active) in [1]; 4.85 µM (active) in assay [2]; 5.26 µM (active) in [5]; 11.8 µM (active) in assay [8]. For the same compound, the Potency result in [6] and in [7] was “inactive” in each case.
With `O=C1c2c(O)cc(O)cc2O[C@H](c2cc(O)c(O)c(O)c2)[C@H]1O`, the Potency in assay [9] was 23.5 µM (active); in assay [1], 26.4 µM (active). For the same compound, the Potency result in assay [7] and in assay [8] was “inactive” in each case.
For `COc1cc(NC(=O)c2ccc(-c3ccc(Cl)cc3)o2)cc(OC)c1`, the Potency is 6.62 µM (active) in assay [9], 7.43 µM (active) in [6] and 7.43 µM (active) in assay [8]. Further, the Potency entry in assay [2], in [3] and in assay [4] was “inactive” each time.
In the case of `CC(=O)N(C)C1(c2ccccc2)CCN(CCC[C@]2(c3ccc(Cl)c(Cl)c3)CCCN(C(=O)c3ccccc3)C2)CC1`, the Potency in [1] is 23.5 µM (active); in [2] it was 27.3 µM (active); in assay [3], 26.4 µM (active); in assay [4], 24.3 µM (active); in [5], 18.7 µM (active).
`O=C(N[C@@H](c1ccccc1)[C@@H]1CCCCN1)c1cccc(C(F)(F)F)c1Cl`: the Potency result in assay [9], in assay [3], in [6], in assay [7] and in assay [8] was “inactive” in each case. Further, the Potency in assay [1] is 18.7 µM (active).
With `COc1ccc2c(Oc3ccc(NC(=O)c4c(C)n(CC(C)(C)O)n(-c5ccccc5)c4=O)nc3)ccnc2c1`, the Potency entry in assay [9], in assay [1], in assay [5], in [6], in [7] and in assay [8] was “inactive” each time. Also, the Potency in assay [4] was 5.44 µM (active).
Consider `CO[C@H]1C[C@@H]2CC[C@@H](C)[C@@](O)(O2)C(=O)C(=O)N2CCCC[C@@H]2C(=O)O[C@H]([C@H](C)C[C@@H]2CC[C@H](OP(C)(C)=O)[C@H](OC)C2)CC(=O)[C@H](C)C=C(C)[C@@H](O)[C@@H](OC)C(=O)[C@H](C)C[C@H](C)C=CC=CC=C1C`, for which the Potency entry in assay [9], in [5], in assay [6], in assay [7] and in [8] was “inactive” each time. For the same compound, the Potency in [2] is 27.3 µM (active).
Consider `Nc1nc(F)nc2c1ncn2[C@@H]1O[C@H](COP(=O)(O)O)[C@@H](O)[C@H]1O`, for which the Potency in assay [9] is 16.6 µM (active); in assay [4], 0.485 µM (active); in assay [6], 0.469 µM (active). In addition, in assay [3], the Potency result is “inactive”.
Take `COc1cccc([C@@H](C)NCCCc2ccccc2Cl)c1`: the Potency in assay [9] is 20.9 µM (active). For the same compound, the Potency entry in [1], in [3], in assay [4], in assay [5] and in assay [8] was “inactive” throughout.
Turning to `CO[C@H]1C[C@@H]2CC[C@@H](C)[C@@](O)(O2)C(=O)C(=O)N2CCCC[C@@H]2C(=O)O[C@H]([C@H](C)C[C@@H]2CC[C@H](OCCO)[C@H](OC)C2)CC(=O)[C@H](C)C=C(C)[C@@H](O)[C@@H](OC)C(=O)[C@H](C)C[C@H](C)C=CC=CC=C1C`, the Potency result in assay [9], in [6] and in assay [8] was “inactive” in each case. The Potency in assay [4] is 6.11 µM (active).
On to `O=c1cc(-c2ccccc2)oc2cc(O)cc(O)c12`, for which the Potency entry in assay [9], in [2], in assay [3], in [4], in [5] and in assay [6] was “inactive” in each case. Also, the Potency entry in assay [7] and in assay [8] was “inactive” in each case.
`CC(C)(C)c1ccc(C(O)CCCN2CCC(C(O)(c3ccccc3)c3ccccc3)CC2)cc1` (stereo unspecified): the Potency entry in assay [9], in [2], in assay [3], in assay [4], in assay [5] and in [6] was “inactive” each time. Also, the Potency result in [7] and in assay [8] was “inactive” in each case.
On to `C=CCc1ccc(O)c(-c2ccc(O)c(CC=C)c2)c1`, for which the Potency result in assay [9] and in [3] was “inactive” each time. For the same compound, the figures for the Potency in assay [4] and in assay [6] were 24.3 µM (active) and 18.7 µM (active), respectively.
With `NC(=O)c1cccc(-c2cc(Nc3ccc(OC(F)(F)F)cc3)ncn2)c1`, the Potency entry in [9], in assay [3], in assay [5], in assay [6] and in [7] was “inactive” in each case.
For `CC1(C)CCC2=C(O1)c1ccccc1C(=O)C2=O`, the Potency in assay [9] was 23.5 µM (active); in [2], 30.6 µM (active); in [5], 33.2 µM (active); in assay [8] it was 23.5 µM (active). For the same compound, the Potency result in assay [7] is “inactive”.
On to `Clc1ccc(Cn2c(CN3CCCC3)nc3ccccc32)cc1`, for which the Potency entry in assay [9], in assay [1], in assay [5], in [6], in assay [7] and in assay [8] was “inactive” each time.
For `CCC(=O)NC[C@H](Cc1ccc(OCCc2nc(-c3ccccc3)oc2C)cc1)NC(C)=CC(=O)c1ccc(C(F)(F)F)cc1`, the Potency in [9] was 13.2 µM (active); in [1] it was 3.32 µM (active); in assay [4], 12.2 µM (active). Further, the Potency result in [3] and in assay [7] was “inactive” in each case.
`CC[C@H]1OC(=O)[C@H](C)[C@@H](O[C@H]2C[C@@](C)(OC)[C@@H](O)[C@H](C)O2)[C@H](C)[C@@H](O[C@@H]2O[C@H](C)C[C@H](N(C)C)[C@@H]2O)[C@](C)(O)C[C@@H](C)CN(C)[C@H](C)[C@@H](O)[C@]1(C)O`: the Potency result in assay [9], in assay [2], in assay [3], in assay [4], in assay [6] and in assay [7] was “inactive” throughout. Further, the Potency result in assay [8] was “inactive”.
On to `CCS(=O)(=O)N1CC(CC#N)(n2cc(-c3ncnc4[nH]ccc34)cn2)C1`, for which the Potency in [9] was 11.8 µM (active); in [1] it was 20.9 µM (active). Moreover, the Potency result in assay [2] and in [7] was “inactive” throughout.
Turning to `COc1ccc(-c2oc3c(CC=C(C)C)c(OC4O[C@H](CO)[C@@H](O)[C@H](O)[C@@H]4O)cc(O)c3c(=O)c2OC2O[C@@H](C)[C@H](O)[C@@H](O)[C@@H]2O)cc1` (stereo partly specified), the results for the Potency in assay [9], in assay [1] and in assay [4] were 20.9 µM (active), 23.5 µM (active) and 21.7 µM (active), respectively. For the same compound, the Potency result in assay [7] was “inactive”.
As to `CN(C)C1CCN(C(=O)c2ccc(NC(=O)Nc3nc(N4CCOCC4)nc(N4CCOCC4)n3)cc2)CC1`, the Potency in assay [9] was 0.372 µM (active); in [1], 0.187 µM (active); in [3], 0.0526 µM (active); in assay [5] it was 0.0662 µM (active); in assay [6], 0.0935 µM (active). In assay [8], the Potency result is “inactive”.
For `CC(C)(C)Cn1c(N)nc2ccc(-c3[nH]c(C(C)(C)C)nc3-c3ccc(F)cc3)nc21`, the Potency was 11.8 µM (active) in assay [9], 27.3 µM (active) in assay [2], 20.9 µM (active) in assay [5] and 20.9 µM (active) in [8]. For the same compound, the Potency result in [1] and in [7] was “inactive” in each case.
